We go through 47 sequences from the supplement of paper PMC7726561.

The full ranking holds about 1,400 sequences; the median of “thermal melting temperature (Tm) of peptide-HLA complex” is about 60, and the lowest 2% start at about 45. Only a selection was taken, and the lowest values are over-represented in it overall.
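Note: lysates heated 10 min at 37–73 °C, complexes pulled down with pan-HLA I antibody, peptide signal by DIA-MS relative to 37 °C, Tm where half the complex is unfolded.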

For this experiment, the target named is HLA-B*07:02. As to the kind of experiment: thermal melting temperature (Tm) of peptide-HLA complex; higher = more thermostable pHLA complex. To be noted: C1R-B*07:02.
Sequence QPNLKLLAM returned a thermal melting temperature of 62.9 °C.

GPMNLRAAF registered a thermal melting temperature of 62.1 °C.

Take TPRVPDNSL: the thermal melting temperature came to 60.7 °C.

KPMPSLPQL registered a thermal melting temperature of 44.9 °C.

As to VPEVTKPSL, the thermal melting temperature was 57.6 °C.

In the case of LPSGDRVAVSV, the thermal melting temperature is 61 °C.

Take RPKTPPVVI: the thermal melting temperature came out at 59.6 °C.

Consider VPRAILVDL, for which the thermal melting temperature stood at 62.4 °C.

In the case of QPIPFPKEAL, the thermal melting temperature was determined as 60.7 °C.

Sequence RPGWLTVSL gave a thermal melting temperature of 59.2 °C.

RPSLLPLH yielded a thermal melting temperature of 61.5 °C.

In turn, GPDEAKIKALL registered a thermal melting temperature of 60 °C.

With YPKRPLLGL, the thermal melting temperature amounted to 61.3 °C.

Turning to RPAGPVAVGI, the thermal melting temperature amounted to 43.3 °C.

KPQTKLLIL came in with a thermal melting temperature of 60.8 °C.

Sequence IPDHFRPPL yielded a thermal melting temperature of 60.4 °C.

MPSASRVILL displayed a thermal melting temperature of 62.7 °C.

Sequence IFSEVPVQL had a thermal melting temperature of 42.1 °C.

In turn, QPVAGRPSL yielded a thermal melting temperature of 55.8 °C.

For the sequence NVKKVSLEL, the thermal melting temperature worked out at 44.3 °C.

Sequence APRTVALTAL gave a thermal melting temperature of 62.9 °C.

In turn, LPRTIFPTSTI returned a thermal melting temperature of 62.8 °C.

In turn, QPRDPSSTL came in with a thermal melting temperature of 43.5 °C.

For the sequence SPRDPVLTL, the thermal melting temperature worked out at 64.4 °C.

SPRPALPALLV came in with a thermal melting temperature of 59.4 °C.

As for LPRPWSVPPL, the thermal melting temperature was determined as 60 °C.

LPSWGRAEL came in with a thermal melting temperature of 62.8 °C.

Sequence RPDYRNITF yielded a thermal melting temperature of 61.7 °C.

The sequence RPQLKGVVL had a thermal melting temperature of 61.1 °C.

For IPRPDGIEW, the thermal melting temperature stood at 58.4 °C.

Sequence RPAEVGGMQL gave a thermal melting temperature of 59.1 °C.

Sequence RPKALTQVL showed a thermal melting temperature of 61 °C.

For the sequence AVILRALSL, the thermal melting temperature was 61.1 °C.

Regarding KPWLRALQL, the thermal melting temperature was 59.7 °C.

Sequence RPFFPLTATL displayed a thermal melting temperature of 49.6 °C.

In turn, LPQPVPLSV displayed a thermal melting temperature of 62.6 °C.

Take APRQVLDLEDL: the thermal melting temperature came to 60.9 °C.

Sequence APREHPFVL had a thermal melting temperature of 61 °C.

In turn, AANPNRFITL registered a thermal melting temperature of 61.1 °C.

The sequence HPISSEELLSL registered a thermal melting temperature of 58.6 °C.

In the case of SPHPGLLL, the thermal melting temperature is 61 °C.

Sequence IPSSHPVSL registered a thermal melting temperature of 56.2 °C.

FIRNRTLQL yielded a thermal melting temperature of 61.5 °C.

Regarding VPNWHRDLV, the thermal melting temperature amounted to 58.3 °C.

The sequence SPRPPAEGF displayed a thermal melting temperature of 55.8 °C.

LPRKPSVPW came in with a thermal melting temperature of 59.5 °C.

The sequence YPPNPWREI gave a thermal melting temperature of 59.3 °C.
